According to PubChem BioAssay (EPA / NIEHS):
Activity calls are given as the source filed them. Rule for the calls: active = hit-call score of the fitted dose curve at least 0.9, where 1 is the maximum; inactive = score below 0.9.

What was measured:
Settings in all cases: mRNA level, 48 h; actives raise or lower the signal
[1] = read-out: Pro-epidermal growth factor (Homo sapiens) (UniProt P01133); assay: LTEA_HepaRG_EGF: Life Technologies and Expression Analysis (LTEA) Assay for Epidermal growth factor (EGF) using HepaRG (AID 2283489)
Procedure, shortened: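 EGF transcript measured by Fluidigm TaqMan qRT-PCR with three housekeeping genes for normalization, 48 h after dosing HepaRG cultures in duplicate (top 100 uM, half-log steps, 0.5% DMSO vehicle). Gain or loss relative to DMSO fitted.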

[2] = read-out: Early growth response protein 1 (EGR1) transcription factor, EGR1 (gene 1958); assay: LTEA_HepaRG_EGR1: Life Technologies and Expression Analysis (LTEA) Assay for Early growth response protein 1 (EGR1) transcription factor using HepaRG (AID 2283490)
Procedure, shortened: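 Differentiated HepaRG cells in serum-free induction medium exposed 48 hours, duplicate, to 8 half-log concentrations up to 100 uM in 0.5% DMSO. EGR1 mRNA measured by TaqMan qRT-PCR, normalized to ACTB, GAPDH, POLR2A; bidirectional fit versus DMSO.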

[3] = read-out: Ezrin (EZR), EZR (gene 7430); assay: LTEA_HepaRG_EZR: Life Technologies and Expression Analysis (LTEA) Assay for Ezrin (EZR) using HepaRG (AID 2283491)
Procedure, shortened: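 HepaRG, 48 h chemical exposure, 8-pt half-log series from 100 uM, 0.5% DMSO vehicle, duplicates. Read-out: EZR mRNA by TaqMan qRT-PCR (Fluidigm array), housekeeping-normalized; bidirectional curve fit vs DMSO baseline.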

[4] = read-out: Cytochrome P450 3A7 (Homo sapiens) (UniProt P24462); assay: LTEA_HepaRG_CYP3A7: Life Technologies and Expression Analysis (LTEA) Assay for CYP3A7 using HepaRG (AID 2283492)
Procedure, shortened: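 CYP3A7 transcript measured by qRT-PCR (ACTB, GAPDH, POLR2A normalization) after 48 h chemical exposure of HepaRG cells in duplicate. Eight half-log concentrations, maximum 100 uM, 0.5% DMSO vehicle; bidirectional curve fitting against DMSO baseline.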

CYP3A5 (gene 1577) = assay: LTEA_HepaRG_CYP3A5: Life Technologies and Expression Analysis (LTEA) Assay for CYP3A5 using HepaRG (AID 2283493)
Procedure, shortened: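 mRNA induction or loss of CYP3A5 assessed in HepaRG after 48 h dosing, 100 uM top concentration, duplicate wells; TaqMan qRT-PCR with ACTB, GAPDH, POLR2A normalization; 0.5% DMSO as negative control.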

[5] = read-out: Fatty Acid-Binding Protein 1 (FABP1), FABP1 (gene 2168); assay: LTEA_HepaRG_FABP1: Life Technologies and Expression Analysis (LTEA) Assay for Fatty Acid-Binding Protein 1 (FABP1) using HepaRG (AID 2283494)
Procedure, shortened: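 Differentiated human HepaRG cells exposed 48 h in serum-free induction medium to eight half-log concentrations up to 100 uM (0.5% DMSO), duplicate. FABP1 mRNA by qRT-PCR, normalised to ACTB, GAPDH, POLR2A; bidirectional fitting against DMSO.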

[6] = read-out: Cytochrome P450 4A22 (Homo sapiens) (UniProt Q5TCH4); assay: LTEA_HepaRG_CYP4A22: Life Technologies and Expression Analysis (LTEA) Assay for Cytochrome P450 4A22 (CYP4A22) using HepaRG (AID 2283495)
Procedure, shortened: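 Gene expression measured by qRT-PCR against three housekeeping genes (ACTB, GAPDH, POLR2A), with gain or loss fitted relative to 0.5% DMSO vehicle. HepaRG cultures received 48 h chemical treatment, top concentration 100 uM, half-log steps, duplicate wells.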

[7] = read-out: Cytochrome P450 7A1 (Homo sapiens) (UniProt P22680); assay: LTEA_HepaRG_CYP7A1: Life Technologies and Expression Analysis (LTEA) Assay for Cytochrome P450 7A1 (CYP7A1) using HepaRG (AID 2283496)
Procedure, shortened: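 Gene expression endpoint in human HepaRG liver cells treated for 48 h with test chemicals (up to 100 uM, 0.5% DMSO). Values come from bidirectional concentration-response fitting versus DMSO.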

[8] = read-out: Glutathione S-Transferase (GSTA2), GSTA2 (gene 2939); assay: LTEA_HepaRG_GSTA2: Life Technologies and Expression Analysis (LTEA) Assay for Glutathione S-Transferase (GSTA2) using HepaRG (AID 2283497)
Procedure, shortened: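 Differentiated human HepaRG cells were exposed in duplicate for 48 h in serum-free induction medium, 8 points from 100 uM top in half-log steps, 0.5% DMSO. GSTA2 mRNA was measured by TaqMan qRT-PCR, normalized to ACTB, GAPDH and POLR2A; bidirectional fit versus DMSO.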

[9] = read-out: Glutamate-cysteine ligase catalytic (GCLC), GCLC (gene 2729); assay: LTEA_HepaRG_GCLC: Life Technologies and Expression Analysis (LTEA) Assay for Glutamate-cysteine ligase catalytic (GCLC) using HepaRG (AID 2283498)
Procedure, shortened: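 Differentiated HepaRG cells exposed 48 h in serum-free induction medium, eight-point half-log series topping at 100 uM in 0.5% DMSO, duplicates. GCLC mRNA by qRT-PCR normalized to ACTB, GAPDH and POLR2A, fitted bidirectionally versus DMSO.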

[10] = read-out: growth arrest and DNA damage 45 (GADD45G), GADD45G (gene 10912); assay: LTEA_HepaRG_GADD45G: Life Technologies and Expression Analysis (LTEA) Assay for growth arrest and DNA damage 45 (GADD45G) using HepaRG (AID 2283499)
Procedure, shortened: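 GADD45G transcript level by qRT-PCR (housekeeping-normalized: ACTB, GAPDH, POLR2A) after 48 h chemical treatment of a single HepaRG lot in serum-free induction medium; eight-point half-log series up to 100 uM in 0.5% DMSO, duplicates, up- or down-regulation scored.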

[11] = read-out: Glutamate-cysteine ligase regulatory (GCLM), GCLM (gene 2730); assay: LTEA_HepaRG_GCLM: Life Technologies and Expression Analysis (LTEA) Assay for Glutamate-cysteine ligase regulatory (GCLM) using HepaRG (AID 2283500)
Procedure, shortened: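 Human liver HepaRG cultures receive test chemicals for 48 hours at up to 100 uM in 0.5% DMSO. GCLM expression is measured by qRT-PCR and analysed for increases or decreases against vehicle.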

[12] = read-out: Glutathione S-transferase M3 (GSTM3), GSTM3 (gene 2947); assay: LTEA_HepaRG_GSTM3: Life Technologies and Expression Analysis (LTEA) Assay for Glutathione S-transferase M3 (GSTM3) using HepaRG (AID 2283501)
Procedure, shortened: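 GSTM3 transcript levels came from Fluidigm TaqMan qRT-PCR normalized to three housekeeping genes, fitted in both directions against DMSO. HepaRG cultures received chemicals for 48 h in serum-free induction medium (0.5% DMSO), 8 half-log concentrations up to 100 uM, duplicate.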

[13] = read-out: Heat shock 70 kDa protein 1 (HSPA1A), gene 3303; assay: LTEA_HepaRG_HSPA1A: Life Technologies and Expression Analysis (LTEA) Assay for Heat shock 70 kDa protein 1 (HSPA1A) using HepaRG (AID 2283502)
Procedure, shortened: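 HSPA1A induction in human HepaRG liver cells is measured after 48 h of chemical treatment (100 uM maximum, 0.5% DMSO vehicle). Expression comes from qRT-PCR normalized to endogenous controls.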

[14] = read-out: Hypoxia-inducible factor 1-alpha (Homo sapiens) (UniProt Q16665); assay: LTEA_HepaRG_HIF1A: Life Technologies and Expression Analysis (LTEA) Assay for Hypoxia-inducible factor 1 (HIF1A) Trancription factor using HepaRG (AID 2283503)
Procedure, shortened: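 HepaRG, 48 h exposure, 8-pt half-log series from 100 uM, 0.5% DMSO vehicle, duplicates. Readout: HIF1A transcript by qRT-PCR (Fluidigm array), housekeeping-normalised. Bidirectional curve fit vs DMSO baseline.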

[15] = read-out: 3-Hydroxy-3-Methylglutaryl-CoA Synthase 2 (HMGCS2), HMGCS2 (gene 3158); assay: LTEA_HepaRG_HMGCS2: Life Technologies and Expression Analysis (LTEA) Assay for 3-Hydroxy-3-Methylglutaryl-CoA Synthase 2 (HMGCS2) using HepaRG (AID 2283504)
Procedure, shortened: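 Readout is HMGCS2 transcript by qRT-PCR, housekeeping-normalised (ACTB/GAPDH/POLR2A) and fitted bidirectionally against 0.5% DMSO. Differentiated HepaRG cells received chemicals 48 h, duplicate wells, eight half-log concentrations topping at 100 uM.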

HGF (gene 3082) = assay: LTEA_HepaRG_HGF: Life Technologies and Expression Analysis (LTEA) Assay for Hepatocyte Growth Facto (HGF) using HepaRG (AID 2283505)
Procedure, shortened: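 HGF transcript was quantified by TaqMan qRT-PCR against three housekeeping genes after 48 h treatment of HepaRG cells. Exposure ran in duplicate over eight half-log steps topping at 100 uM in 0.5% DMSO vehicle.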

[16] = read-out: Intercellular Adhesion Molecule 1 (ICAM1), ICAM1 (gene 3383); assay: LTEA_HepaRG_ICAM1: Life Technologies and Expression Analysis (LTEA) Assay for Intercellular Adhesion Molecule 1 (ICAM1) using HepaRG (AID 2283507)
Procedure, shortened: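 ICAM1 transcript levels measured by qRT-PCR, normalized to three housekeeping genes (ACTB, GAPDH, POLR2A), after 48 h chemical exposure of HepaRG cells. Duplicate eight-point half-log series from 100 uM in 0.5% DMSO; gain or loss fitted against vehicle.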

[17] = read-out: Insulin-like growth factor-binding protein 1 (IGFBP1), IGFBP1 (gene 3484); assay: LTEA_HepaRG_IGFBP1: Life Technologies and Expression Analysis (LTEA) Assay for Insulin-like growth factor-binding protein 1 (IGFBP1) using HepaRG (AID 2283508)
Procedure, shortened: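 Read-out is qRT-PCR transcript level normalized to three housekeeping genes, fitted in both directions against 0.5% DMSO. Differentiated HepaRG cells received eight half-log concentrations (top 100 uM) in duplicate for 48 h in serum-free induction medium.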

[18] = read-out: Interleukin 6 (IL6), IL6 (gene 3569); assay: LTEA_HepaRG_IL6: Life Technologies and Expression Analysis (LTEA) Assay for Interleukin 6 (IL6) using HepaRG (AID 2283509)
Procedure, shortened: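 HepaRG cells exposed in duplicate for 48 h to eight half-log concentrations, top 100 uM, in 0.5% DMSO serum-free induction medium. mRNA measured by qRT-PCR, normalized to ACTB, GAPDH and POLR2A. Bidirectional fit versus DMSO.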

Measured: outcome

Chain of Cytochrome P450 3A7 (Homo sapiens) (P24462 whole entry, looked up): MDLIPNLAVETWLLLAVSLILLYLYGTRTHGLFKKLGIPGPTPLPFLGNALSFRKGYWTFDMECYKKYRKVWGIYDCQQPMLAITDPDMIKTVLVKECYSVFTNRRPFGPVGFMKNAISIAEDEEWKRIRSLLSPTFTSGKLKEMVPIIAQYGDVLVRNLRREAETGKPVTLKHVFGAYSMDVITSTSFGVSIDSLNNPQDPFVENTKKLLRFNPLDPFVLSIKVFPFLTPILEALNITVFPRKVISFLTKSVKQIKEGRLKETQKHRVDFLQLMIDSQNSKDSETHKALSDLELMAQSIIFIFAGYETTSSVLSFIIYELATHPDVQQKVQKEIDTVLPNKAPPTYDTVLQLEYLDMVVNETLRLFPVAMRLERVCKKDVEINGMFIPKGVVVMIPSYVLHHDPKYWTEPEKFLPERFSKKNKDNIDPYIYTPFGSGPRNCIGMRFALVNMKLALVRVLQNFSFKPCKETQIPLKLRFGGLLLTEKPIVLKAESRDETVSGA
Chain of Hypoxia-inducible factor 1-alpha (Homo sapiens) (Q16665 whole entry, looked up): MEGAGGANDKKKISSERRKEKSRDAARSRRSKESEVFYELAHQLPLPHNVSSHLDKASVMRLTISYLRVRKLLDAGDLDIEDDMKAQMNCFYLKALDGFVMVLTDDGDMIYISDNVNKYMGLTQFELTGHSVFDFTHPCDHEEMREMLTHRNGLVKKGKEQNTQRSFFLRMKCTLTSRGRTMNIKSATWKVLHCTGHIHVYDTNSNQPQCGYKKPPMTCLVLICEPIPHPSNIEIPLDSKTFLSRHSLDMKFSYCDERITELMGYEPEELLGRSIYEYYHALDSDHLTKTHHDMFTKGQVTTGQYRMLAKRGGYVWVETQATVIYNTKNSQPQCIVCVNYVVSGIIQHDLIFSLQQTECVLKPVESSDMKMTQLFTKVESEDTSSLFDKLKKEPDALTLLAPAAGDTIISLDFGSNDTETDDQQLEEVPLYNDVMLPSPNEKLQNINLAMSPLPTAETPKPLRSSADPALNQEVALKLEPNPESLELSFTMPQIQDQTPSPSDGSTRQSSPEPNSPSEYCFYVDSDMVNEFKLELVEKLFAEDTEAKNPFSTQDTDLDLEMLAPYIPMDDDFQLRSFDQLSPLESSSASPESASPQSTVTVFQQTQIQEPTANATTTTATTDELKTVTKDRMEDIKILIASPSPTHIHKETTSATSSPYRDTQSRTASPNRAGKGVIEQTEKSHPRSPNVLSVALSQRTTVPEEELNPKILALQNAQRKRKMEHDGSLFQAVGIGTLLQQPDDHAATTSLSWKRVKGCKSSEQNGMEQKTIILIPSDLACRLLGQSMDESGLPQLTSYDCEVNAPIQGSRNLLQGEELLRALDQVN

CS(=O)(=O)OCCCCOS(C)(=O)=O
inactive: all assays above
